Bioassay records deposited in PubChem by several laboratories.
The list is not random: actives were taken first. Their share in the collection is about 3.7%.
TIM10 inh = growth inhibitors of isogenic TIM10 control yeast, primary screen, counter-screen for tim10-1 yeast inhibitor project, luminescence, uHTS; actives 1.4% (n = 330,000); S. cerevisiae TIM10 strain growth, BacTiter-Glo luminescence, 24 h; AID 463195, 2010; inhibition, % at 10 µM;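 active = inhibition of 40% or more at the single tested concentration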;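 also: wild-type TIM10 isogenic control strain grown at permissive 25 °C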
Rce1 inh = yeast Rce1p protease inhibitors, primary screen, biochemical, fluorescence, cell-free homogeneous; calls only; yeast membranes, quenched prenylated peptide cleavage fluorescence; CAAX prenyl protease 2 (Saccharomyces cerevisiae (strain ATCC 204508 / S288c)), Q03530; actives 0.27% (n = 290,000);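 active = fall in fluorescence gain of 50% or more versus controls, with final raw signal at or below 3038400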;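 also: plate controls were neutral control wells for no effect and wells lacking membranes for full effect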
Target sequence (Q03530 whole entry, looked up): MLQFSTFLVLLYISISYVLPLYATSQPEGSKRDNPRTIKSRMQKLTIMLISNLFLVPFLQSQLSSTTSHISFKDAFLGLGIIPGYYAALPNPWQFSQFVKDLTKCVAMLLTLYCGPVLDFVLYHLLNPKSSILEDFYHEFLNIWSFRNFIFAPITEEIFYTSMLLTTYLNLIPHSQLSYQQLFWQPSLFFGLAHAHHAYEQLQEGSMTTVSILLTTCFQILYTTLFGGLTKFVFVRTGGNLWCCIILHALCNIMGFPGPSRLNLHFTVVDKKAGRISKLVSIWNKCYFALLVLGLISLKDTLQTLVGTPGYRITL
tim23-1 inh = growth inhibitors of tim23-1 mutant yeast, primary screen, luminescence, uHTS; S. cerevisiae tim23-1 growth, BacTiter-Glo luminescence, 24 h; inhibition, % at 20 µM; actives 1.3% (n = 330,000);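 active = growth inhibition of the mutant yeast at or above 50%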;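 also: temperature-sensitive mutant grown at 25 °C; plate controls were DMSO-treated mutant yeast for no effect and medium wells lacking yeast for full effect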
tim10-1 inh = growth inhibitors of tim10-1 mutant yeast, primary screen, luminescence, uHTS; S. cerevisiae tim10-1 ts strain growth, BacTiter-Glo, 24 h; inhibition, % at 20 µM; actives 2.2% (n = 330,000); AID 463190, 2010;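 active = inhibition of at least 40%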;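 also: mutant grown at 25 °C; 0% = DMSO wells with yeast and 100% = wells holding no yeast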
PfHsp90 yeast 2 = growth inhibition of PfHsp90-expressing yeast, primary screen, antimalarial PfHsp90 inhibitor project, S. cerevisiae, BacTiter-Glo luminescence, single point, set 2. BacTiter-Glo ATP, 48 h; yeast lacking PDR1 and PDR3 efflux regulators. actives 0.32% (n = 310,000). inhibition, % at 9.4 µM;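 active = every replicate shows inhibition above about 80%, whatever the replicate mean, limit read from the data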;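 also: 0% = DMSO neutral controls and 100% = 20 µM radicicol positive controls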
tim10-1 confirm = growth inhibitors of tim10-1 mutant yeast, confirmation, single concentration, luminescence, S. cerevisiae. shares compounds with tim10-1 inh. inhibition, % at 20 µM. actives 56% (n = 7,400). AID 463213, 2010. S. cerevisiae tim10-1 ts strain growth, BacTiter-Glo, 24 h;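 active = inhibition of yeast growth at or above a set limit in either of two repeat tests at 20 µM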;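 also: tim10-1 mutant grown at permissive 25 °C to find synthetic lethal compounds; 0% = DMSO yeast wells and 100% = medium wells without yeast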
tim10 confirm = growth inhibitors of wild-type TIM10 yeast, confirmation, counter-screen for tim10-1 synthetic lethality project, single concentration, luminescence, S. cerevisiae; shares compounds with TIM10 inh; S. cerevisiae tim10 strain growth, BacTiter-Glo luminescence, 24 h; inhibition, % at 10 µM; actives 63% (n = 4,600);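 active = inhibition of yeast growth at or above a set limit in either of two replicates at 10 µM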;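 also: this counterscreen used the strain with wild-type TIM10; 0% = yeast with DMSO and 100% = medium wells lacking yeast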
* hit, by the source's call; i = inactive; u = inconclusive; x = no result shown.

SMILES	TIM10 inh	Rce1 inh	tim23-1 inh	tim10-1 inh	PfHsp90 yeast 2	tim10-1 confirm	tim10 confirm
CCn1c(/C=C\c2ccccc2C)nc2ccccc2c1=O	21	x	19	26	-16	x	x
N/C(Cc1cccc2ccccc12)=N\OC(=O)c1ccc2c(c1)OCO2	60*	i	20	48*	12	39*	32*
Cc1ccc(SCCSc2nc(C)cc(=O)[nH]2)cc1	7	i	13	11	5	x	x
COc1cccc(C(=O)NC(=S)Nc2ccccc2N2CCCC2)c1	49*	i	35	41*	-26	30*	44*
CC(C)(C)c1ccc(NC(=S)NCc2cccs2)cc1	46*	i	45	54*	8	40*	33*
CCOC(=O)C1=C(C)N=C2SC(C(=O)OC)=CC(=O)N2C1c1cccc(OC)c1 (configuration not stated)	11	i	20	13	-12	x	x
CCCC(=O)Nc1ccc(NC(=O)c2ccccc2)nc1	4	i	8	-5	4	x	x
O/N=C/c1cc(Cl)ccc1OCc1cccc2ccccc12	44*	i	48	63*	x	24	50*
CC1CCN(Cc2c(O)ccc3c(=O)c(-c4nc5ccccc5s4)c(N)oc23)CC1	34	i	46	18	x	x	x
CCOC(=O)C1CCN(S(=O)(=O)c2ccc3c(c2)CCN3C(C)=O)CC1	19	i	29	22	-14	x	x
O=C(NCC1CCCO1)c1cc([N+](=O)[O-])ccc1Cl (configuration not stated)	-5	i	7	4	-1	x	x
CCn1nc(C)cc1-c1nnc(Sc2ncc([N+](=O)[O-])s2)n1C	50*	i	8	66*	-31	72*	55*
Cc1cccc(NC(=O)CSc2nnnn2-c2ccc3c(c2)OCCO3)n1	2	i	-15	15	13	x	x
Cc1ccc(OCC(=O)O/N=C(\N)Cc2ccc(Cl)cc2)cc1	78*	i	42	59*	-7	44*	-11
CCCn1cnc2cc(NCc3ccc(Br)cc3)ccc21	52*	i	45	43*	-8	17	50*
COc1cc(/C=N/NC(=O)c2ccc([N+](=O)[O-])cc2Cl)cc(Br)c1O	-3	i	2	-3	13	x	x
CCOC(=O)c1sc(NC(=O)Cc2c(F)cccc2Cl)nc1C	44*	i	47	47*	x	43*	36*
N#Cc1cc2c(nc1SCc1nc3ccccc3[nH]1)CCC2	73*	i	35	42*	x	35*	67*
O=C(C[n+]1cn(C(F)F)c2ccccc21)c1ccc(OC(F)F)cc1	53*	i	49	56*	-45	47*	39*
CC(=O)C1=C(C)Nc2ncnn2C1c1ccccc1 (configuration not stated)	-26	i	0	-12	20	x	x
CN(C)CCCN(C(=O)c1ccc(Br)s1)c1nc2cc3c(cc2s1)OCCO3	56*	i	43	64*	x	60*	47*
COc1cc(C=c2c3ccccc3n3c2cc(-c2ccccc2)[n+]3C)cc(OC)c1OC	x	x	x	x	-12	x	x
COc1ccc(NC(=O)Cc2nnc(SCC(=O)Nc3nccs3)n2C)cc1	13	x	-3	-14	6	x	x
Cc1cccc(NC(=S)N/N=C/c2ccc3c(c2)OCO3)c1	47*	i	45	42*	-25	29	25
Cc1ccsc1/C=N/NC(=S)NCCc1ccccc1	41*	i	18	54*	-7	-17	44*
SMILES	TIM10 inh	Rce1 inh	tim23-1 inh	tim10-1 inh	PfHsp90 yeast 2	tim10-1 confirm	tim10 confirm
COc1ccc(C2C(=O)N(C3CCCCC3)CC(=O)N2C2CCCC2)cc1 (configuration not stated)	25	i	26	13	5	x	x
CCO/C=N/Nc1nc(C(F)(F)F)nc2c1cnn2Cc1ccccc1	56*	i	40	59*	10	56*	58*
CC(C)Cc1nc2oc3c(N4CCN(CCO)CC4)ncnc3c2c2c1CCCC2	44*	i	33	52*	-25	37*	20
Cc1ccnc(N2CCC(C(=O)Nc3cccc(C(F)(F)F)c3)CC2)n1	42*	i	47	52*	-8	48*	30*
CCN1CCN(C(=O)c2cn(CCOC)c(=O)c3c2c2ccccc2n3C)CC1	2	i	-12	6	23	x	x
COc1ccc(C2=NN(S(C)(=O)=O)C(c3cccs3)C2)cc1OC (configuration not stated)	-5	i	15	13	2	x	x
O=C1Nc2ccccc2/C1=N/N=C/c1cccc(O)c1	16	i	5	17	12	x	x
N=c1ccn(O)cc1CCc1ccccc1	x	x	x	x	6	x	x
O=C(NCc1ccccc1)c1cccc(COc2cccc(Cl)c2)c1	43*	i	24	45*	-28	40*	34*
CC1CCC(NC(=O)Nc2cccs2)CC1 (configuration not stated)	60*	i	37	54*	3	73*	46*
O=C(CCNc1ccc(Cc2ccncc2)cc1)c1ccc([N+](=O)[O-])cc1	62*	i	40	49*	19	37*	41*
COc1ccc(C(=O)NC(=S)N(Cc2ccccc2)Cc2ccccc2)cc1	48*	i	17	47*	-67	35*	39*
COc1ccccc1/C=C/C=N/NC(=O)c1cccs1	-5	i	48	-29	-20	x	x
COc1ccc(C(C)(C)C)cc1NC(=O)COC(=O)c1ccc([N+](=O)[O-])o1	40	i	-84	53*	60	3	92*
CC[n+]1c(/C=C2/C=C(C)CC(C)(C)C2)sc2ccc(OC)cc21	34	i	30	29	-1	x	x
O=C(Nc1ccccc1C(=O)N/N=C/c1ccco1)c1ccc(Cl)cc1	22	i	40	39	11	x	x
CCCCN(C)CCNC(=O)c1cc2cc3ccc(OC)cc3nc2o1	57*	u	38	49*	2	29*	46*
CCC(NC(=S)NC1CCCCC1)c1ccc(C(C)C)cc1 (configuration not stated)	5	i	28	3	x	x	x
CCOC(=O)N1CCN(c2ncnc3c2oc2nc(C(C)C)c4c(c23)CCC4)CC1	46*	x	41	44*	x	34*	37*
